Mot1-301 SUMO: SUMOylation pathway inhibition by Mot1-301 growth rescue; S. cerevisiae Mot1-301 growth rescue, ATP luminescence, 38.5C; percent above DMSO median, 100 means doubled; growth rescue, % at 18.8 µM; 1% of 320,000 active; AID 2716;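 active means every valid replicate shows activation above 250% relative to neutral control wells; inactive means the rest, any valid replicate at or below 250%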;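 further: OY570 slx delta 5 strain wells were the positive control but not used for scaling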
HIF act: HIF pathway transcriptional activation | U2OS HRE-luciferase reporter, luminescence; normalized: DMSO 0%, desferrioxamine 100% | activation, % at 7.5 µM (by protocol) | AID 1910 | 0.32% of 300,000 active;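 active means mean activation of at least 10% of the iron chelator positive control signal, with at least half of replicates also reaching 10%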
AI-2 QS modul: modulates the Vibrio harveyi AI-2 quorum sensing system | Vibrio harveyi JMH597 AI-2 luminescence/OD600 ratio, 9 h; hits give low values; strain lacks LuxN and CqsS sensors; 0 = neutral-control median | activity change, % at 7.5 µM | 0.4% of 300,000 active; in the data active means activity change below about -75%, passing the limit was not always enough;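 further: luminescence divided by OD600 gain over 9 h not by final OD600 alone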
ALR inh: human ALR oxidase inhibition via reduced H2O2; purified ALR, DTT oxidation, H2O2 HRP-luminol luminescence; inhibition, % (concentration not given with the values); 3.8% of 290,000 active; AID 485317;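 active means mean replicate inhibition above about 79%, with every replicate also reaching it, limit read from the data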
Target sequence (P55789 whole entry, looked up): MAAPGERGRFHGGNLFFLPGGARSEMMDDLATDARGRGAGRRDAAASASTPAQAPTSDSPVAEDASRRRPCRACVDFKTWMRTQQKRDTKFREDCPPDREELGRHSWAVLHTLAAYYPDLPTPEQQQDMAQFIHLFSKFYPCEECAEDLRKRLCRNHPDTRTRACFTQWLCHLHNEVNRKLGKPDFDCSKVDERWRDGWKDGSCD
Mot1 SUMO dose: SUMO pathway inhibitors in yeast Mot1-301 growth. shares compounds with Mot1-301 SUMO. growth activity, percent, % at 42 µM. S. cerevisiae Mot1-301 galactose growth, ATP luminescence, 24 h; -100 = growth of slx-deleted rescue strain. AID 493004. 2,300 tested, under 10 active;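 active means Signal drops as the depositor expects, and the fitted half-maximal dose is no more than ten times the top valid tested dose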;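 further: more negative values mean stronger growth rescue toward the control strain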
Active calls of the source: *; i = inactive; . = not tested or not shown; + = active, no number. Only some compounds are listed: those with a hit (about 4.8% of all), similar ones and a draw of the others.

SMILES | Mot1-301 SUMO | HIF act | AI-2 QS modul | ALR inh | Mot1 SUMO dose
O=C(O)c1cc(Oc2ccc(C(F)(F)F)cc2Cl)ccc1[N+](=O)[O-] | 514* | 0 | 21 | 0 | 0
CCOP(=O)(OCC)C(C)(C)NC(=O)C(Cl)(Cl)Cl | -5 | -1 | 19 | -4 | .
Cc1cc(C)n(CCOC(=O)C2C(C=C(Cl)Cl)C2(C)C)n1 (stereo not given) | 905* | 0 | 18 | 4 | 0
Cc1ccc(CNCCc2ccccc2F)cc1 | -7 | 1 | 15 | -4 | .
COC(=O)C1=C(c2ccccc2)C[C@@H]2CC[C@H]1N2C | 12 | . | . | 6 | .
O=C1NC(=O)C(=Cc2ccc(N3CCOCC3)cc2)C(=O)N1 | 505* | 0 | 35 | 46 | 0
O=c1c2ccccc2nc(CNc2ccccc2)n1-c1ccccc1 | 9 | 0 | 6 | -6 | .
CN1C(=O)C(=Cc2cn(CC(=O)N3CCCC3)c3ccccc23)C(=O)N(C)C1=O | + | 0 | 9 | 36 | 1
Cc1sc(-n2c(C)cc(C=C3C(=O)NC(=O)NC3=O)c2C)c(C#N)c1C | 486* | 0 | 23 | 3 | 0
CN(C=O)CP(=O)(O)CN(C)C=O | 570* | 0 | 0 | -3 | 0
O=[N+]([O-])c1ccccc1CN1CC=C(c2ccc(F)cc2)CC1 | + | -26 | 4 | -2 | 1
C/C(=N\NC(=O)c1ccccc1O)c1c(O)n(C2CCCCC2)c(=O)[nH]c1=O | -19 | 0 | 22 | 8 | .
OC[C@@H](O)CCl | 360* | 0 | 9 | 2 | 0
CCC(C)N1C(=O)/C(=C\c2ccc(N3CCCCCC3)cc2)C(=O)NC1=S (stereo not given) | -10 | 0 | 1 | 9 | .
O=c1[nH]c(O)c(N=Nc2cc([N+](=O)[O-])ccc2O)c(=O)[nH]1 | 649* | -1 | 3 | 14 | 0
NNC(N)=O | 20 | . | . | -2 | .
COc1ccccc1-n1c(O)c(/C=C2\C=Nc3ccccc32)c(=O)[nH]c1=O | 562* | -27 | 11 | 22 | 0
CCOc1cc2c(cc1OCC)-n1cccc1C(c1ccccc1OC)NC2 (stereo not given) | -19 | 2 | 5 | . | .
CC1CN=C(NCc2ccccc2)S1 (stereo not given) | 679* | 0 | 12 | -3 | 0
CCC(C(=O)N1CCC2(CC1)OCCO2)n1c2ccccc2c2nc(=O)cc(C)n21 (stereo not given) | 2 | 0 | 25 | -2 | .
COC(=O)C1=C(c2cccc(C#N)c2)C[C@@H]2CC[C@H]1N2C(=O)NCCOc1ccc(OC)cc1 | 8 | . | . | -1 | .
O=C1NC(=S)NC(=O)C1=Cc1ccc(OCC(=O)N2CCCC2)cc1 | -13 | 0 | 2 | 7 | .
Cc1cccc(N=Nc2ccc(N(C)C)cc2)c1 | 736* | 1 | 27 | 46 | 0
CC(=O)N1CC(=O)Nc2ccc(Cl)cc2C1c1ccccc1 (stereo not given) | + | -35 | 19 | 2 | 1
O=C1NC(=O)C2(Cc3ccccc3N3CCCC32)C(=O)N1c1ccccc1 (stereo not given) | 96 | 0 | 3 | -7 | .
SMILES | Mot1-301 SUMO | HIF act | AI-2 QS modul | ALR inh | Mot1 SUMO dose
CC(=O)O[C@]1(C)C(=O)OC/C2=C/CN(C)CCC(OC(=O)[C@@](O)(C(C)O)C[C@H]1C)C2=O (stereo not given in full) | 13 | -1 | 6 | 0 | .
Cc1ccc(O)c(C)c1 | 389* | . | . | -5 | 1
O=C(c1ccccc1)C(CN1CCCC1)c1ccccc1 (stereo not given) | 560* | -4 | 7 | 97* | -1
Cc1cc(Oc2cc(NN3CCCCC3)c([N+](=O)[O-])cc2[N+](=O)[O-])ccc1[N+](=O)[O-] | 752* | 0 | 15 | 8 | 0
COc1ccc(-c2nn(CCC#N)cc2C(=O)Nc2cccc([N+](=O)[O-])c2)cc1OC | i | -2 | 8 | -15 | .
O=C(O)C1C(C(=O)O)C2(Cl)C(Cl)=C(Cl)C1(Cl)C2(Cl)Cl (stereo not given) | 400* | . | . | 1 | 1
